# Reference: PubChem BioAssay (EPA / NIEHS)
# Results filed as inconclusive are left out. The source made the active and inactive calls. The calls were made as follows: active = hit-call score of the fitted dose curve at least 0.9, where 1 is the maximum; inconclusive = response in the unintended direction; inactive = score below 0.9.
# Assays:
# [1] = molecular target: human LYN Proto-Oncogene, Src family Tyrosine Kinase (LynA), LYN (gene 4067) (UniProt P07948); assay: NVS_ENZ_hLynA: NovaScreen (NVS) Enzymatic Assay for human LYN Proto-Oncogene, Src family Tyrosine Kinase (LynA) (AID 2283173)
# How it was run: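 Recombinant kinase with fluorescent substrate; product separated from substrate by electrophoretic mobility shift and read 1 h after dosing. Duplicate screen at 25 uM, then concentration-response up to 50 uM; activity scored as signal loss against DMSO.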
# [2] = molecular target: human Phosphodiesterase 4A1 (PDE4A1), PDE4A (gene 5141) (UniProt P27815); assay: NVS_ENZ_hPDE4A1: NovaScreen (NVS) Enzymatic Assay for human Phosphodiesterase 4A1 (PDE4A1) (AID 2283191)
# How it was run: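 Fluorescent substrate turnover by recombinant PDE4A1 read after 1 h by mobility-shift separation. Primary duplicate screen at 25 uM; hits retested in concentration series with a 50 uM maximum, relative to DMSO.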
# [3] = molecular target: human Insulin Receptor (InsR), INSR (gene 3643) (UniProt P06213); assay: NVS_ENZ_hInsR: NovaScreen (NVS) Enzymatic Assay for human Insulin Receptor (InsR) (AID 2283168)
# Chain of human Insulin Receptor (InsR), INSR (gene 3643) (P06213 whole entry, looked up): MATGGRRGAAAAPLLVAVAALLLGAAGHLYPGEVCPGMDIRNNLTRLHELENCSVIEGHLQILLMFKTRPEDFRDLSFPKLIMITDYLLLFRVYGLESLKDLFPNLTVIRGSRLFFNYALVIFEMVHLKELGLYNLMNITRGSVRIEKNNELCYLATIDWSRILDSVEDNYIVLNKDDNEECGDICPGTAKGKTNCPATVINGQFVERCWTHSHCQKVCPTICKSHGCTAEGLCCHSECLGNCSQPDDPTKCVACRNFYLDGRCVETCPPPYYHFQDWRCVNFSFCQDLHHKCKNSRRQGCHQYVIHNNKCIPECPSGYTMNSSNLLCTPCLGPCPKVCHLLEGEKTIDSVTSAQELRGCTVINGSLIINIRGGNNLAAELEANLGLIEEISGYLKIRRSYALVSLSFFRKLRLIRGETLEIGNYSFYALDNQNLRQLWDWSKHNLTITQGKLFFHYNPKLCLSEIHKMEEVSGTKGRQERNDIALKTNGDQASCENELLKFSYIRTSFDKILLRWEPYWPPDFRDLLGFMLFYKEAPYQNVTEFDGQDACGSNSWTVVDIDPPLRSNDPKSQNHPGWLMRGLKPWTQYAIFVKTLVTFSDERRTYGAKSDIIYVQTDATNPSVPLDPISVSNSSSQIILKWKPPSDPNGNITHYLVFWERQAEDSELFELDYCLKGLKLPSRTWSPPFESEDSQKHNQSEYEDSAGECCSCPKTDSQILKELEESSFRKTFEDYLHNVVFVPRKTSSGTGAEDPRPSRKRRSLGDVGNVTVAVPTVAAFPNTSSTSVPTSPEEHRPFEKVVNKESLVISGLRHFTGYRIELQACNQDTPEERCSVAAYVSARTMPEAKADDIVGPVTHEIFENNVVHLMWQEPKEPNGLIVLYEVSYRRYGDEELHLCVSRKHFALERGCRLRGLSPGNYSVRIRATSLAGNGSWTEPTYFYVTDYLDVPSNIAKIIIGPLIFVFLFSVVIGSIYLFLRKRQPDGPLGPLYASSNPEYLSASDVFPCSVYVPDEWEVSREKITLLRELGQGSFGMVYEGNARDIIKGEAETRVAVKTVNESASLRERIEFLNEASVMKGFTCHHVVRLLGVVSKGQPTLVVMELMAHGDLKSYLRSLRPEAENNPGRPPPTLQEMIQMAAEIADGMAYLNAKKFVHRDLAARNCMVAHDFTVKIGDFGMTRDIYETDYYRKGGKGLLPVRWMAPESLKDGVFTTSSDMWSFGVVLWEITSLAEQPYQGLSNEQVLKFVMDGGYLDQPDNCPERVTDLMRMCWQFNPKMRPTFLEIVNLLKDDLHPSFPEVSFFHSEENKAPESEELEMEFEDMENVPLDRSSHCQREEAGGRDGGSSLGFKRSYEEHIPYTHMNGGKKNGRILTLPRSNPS
# How it was run: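 Cell-free enzyme assay read 1 h post-dose by fluorescence after substrate/product mobility-shift separation. Duplicate 25 uM primary screen, then singleton concentration-response up to 50 uM for compounds passing threshold; loss of signal vs DMSO.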
# [4] = molecular target: human Mitogen- and Stress-activated Protein Kinase-1 (Msk1), RPS6KA5 (gene 9252) (UniProt O75582); assay: NVS_ENZ_hMsk1: NovaScreen (NVS) Enzymatic Assay for human Mitogen- and Stress-activated Protein Kinase-1 (Msk1) (AID 2283187)
# How it was run: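 Chemicals first run in duplicate at 25 uM, with actives followed up in singleton concentration series to 50 uM maximum. Enzyme activity came from substrate/product mobility-shift separation with fluorescence detection after 1 h incubation of the recombinant protein.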
# [5] = molecular target: human Phosphoinositide 3-kinase alpha (PI3Ka), PIK3CA (gene 5290) (UniProt P42336); assay: NVS_ENZ_hPI3Ka: NovaScreen (NVS) Enzymatic Assay for human Phosphoinositide 3-kinase alpha (PI3Ka) (AID 2283196)
# Chain of human Phosphoinositide 3-kinase alpha (PI3Ka), PIK3CA (gene 5290) (P42336 whole entry, looked up): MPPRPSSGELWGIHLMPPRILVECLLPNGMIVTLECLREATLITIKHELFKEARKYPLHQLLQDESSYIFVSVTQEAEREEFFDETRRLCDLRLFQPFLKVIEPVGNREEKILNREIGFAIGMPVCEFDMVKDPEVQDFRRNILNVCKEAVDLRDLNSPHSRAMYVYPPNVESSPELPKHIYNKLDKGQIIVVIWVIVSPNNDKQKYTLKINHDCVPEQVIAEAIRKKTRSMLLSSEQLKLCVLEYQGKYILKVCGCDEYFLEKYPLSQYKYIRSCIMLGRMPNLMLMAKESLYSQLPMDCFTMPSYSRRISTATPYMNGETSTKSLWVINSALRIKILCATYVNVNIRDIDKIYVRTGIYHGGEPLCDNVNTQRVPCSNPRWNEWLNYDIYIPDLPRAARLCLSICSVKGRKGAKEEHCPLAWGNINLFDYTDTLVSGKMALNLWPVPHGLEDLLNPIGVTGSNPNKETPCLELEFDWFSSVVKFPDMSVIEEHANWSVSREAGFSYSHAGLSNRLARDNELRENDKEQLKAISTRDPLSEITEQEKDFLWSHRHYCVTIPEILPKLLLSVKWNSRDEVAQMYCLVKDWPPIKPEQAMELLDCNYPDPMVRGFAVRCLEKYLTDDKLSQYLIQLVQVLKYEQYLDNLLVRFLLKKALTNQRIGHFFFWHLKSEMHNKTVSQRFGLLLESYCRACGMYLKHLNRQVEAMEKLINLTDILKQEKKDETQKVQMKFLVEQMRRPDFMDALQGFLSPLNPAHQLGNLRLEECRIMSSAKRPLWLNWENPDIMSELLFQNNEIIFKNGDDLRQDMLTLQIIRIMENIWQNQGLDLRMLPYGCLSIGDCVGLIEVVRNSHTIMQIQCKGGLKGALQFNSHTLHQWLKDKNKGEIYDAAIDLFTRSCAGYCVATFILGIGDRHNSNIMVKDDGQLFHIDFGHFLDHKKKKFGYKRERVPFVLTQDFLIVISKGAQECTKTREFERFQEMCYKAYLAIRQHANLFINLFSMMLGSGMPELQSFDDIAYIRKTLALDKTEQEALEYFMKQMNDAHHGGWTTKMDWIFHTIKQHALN
# How it was run: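 Fluorescence/mobility-shift readout of substrate conversion by recombinant enzyme, 1 h post-dosing. Primary screen in duplicate at 25 uM; actives (e.g. ≥30% inhibition) retested in singleton concentration-response, top concentration 50 uM.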
# [6] = molecular target: human MAP Kinase-Activated Protein Kinase 2 (MAPKAPK2), MAPKAPK2 (gene 9261) (UniProt P49137); assay: NVS_ENZ_hMAPKAPK2: NovaScreen (NVS) Enzymatic Assay for human MAP Kinase-Activated Protein Kinase 2 (MAPKAPK2) (AID 2283178)
# Chain of human MAP Kinase-Activated Protein Kinase 2 (MAPKAPK2), MAPKAPK2 (gene 9261) (P49137 whole entry, looked up): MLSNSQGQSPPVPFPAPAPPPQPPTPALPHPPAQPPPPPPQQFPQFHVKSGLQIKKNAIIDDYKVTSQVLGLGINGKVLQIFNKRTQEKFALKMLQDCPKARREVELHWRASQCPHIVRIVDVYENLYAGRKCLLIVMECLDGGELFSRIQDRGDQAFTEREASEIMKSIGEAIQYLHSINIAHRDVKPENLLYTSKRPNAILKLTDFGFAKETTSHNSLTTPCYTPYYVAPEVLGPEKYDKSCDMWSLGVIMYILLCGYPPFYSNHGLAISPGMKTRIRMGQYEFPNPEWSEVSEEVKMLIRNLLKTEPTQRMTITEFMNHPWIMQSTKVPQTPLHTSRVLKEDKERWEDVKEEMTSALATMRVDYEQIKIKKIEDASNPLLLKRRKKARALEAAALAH
# How it was run: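 Chemicals screened in duplicate at 25 uM, then to 50 uM top concentration in concentration-response, against recombinant human MAPKAPK2; substrate conversion read 1 hr post-dosing by fluorescence after electrophoretic mobility-shift separation, loss-of-signal relative to DMSO.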
# [7] = molecular target: human Janus Kinase 2 (Jak2), JAK2 (gene 3717) (UniProt O60674); assay: NVS_ENZ_hJak2: NovaScreen (NVS) Enzymatic Assay for human Janus Kinase 2 (Jak2) (AID 2283169)
# Chain of human Janus Kinase 2 (Jak2), JAK2 (gene 3717) (O60674 whole entry, looked up): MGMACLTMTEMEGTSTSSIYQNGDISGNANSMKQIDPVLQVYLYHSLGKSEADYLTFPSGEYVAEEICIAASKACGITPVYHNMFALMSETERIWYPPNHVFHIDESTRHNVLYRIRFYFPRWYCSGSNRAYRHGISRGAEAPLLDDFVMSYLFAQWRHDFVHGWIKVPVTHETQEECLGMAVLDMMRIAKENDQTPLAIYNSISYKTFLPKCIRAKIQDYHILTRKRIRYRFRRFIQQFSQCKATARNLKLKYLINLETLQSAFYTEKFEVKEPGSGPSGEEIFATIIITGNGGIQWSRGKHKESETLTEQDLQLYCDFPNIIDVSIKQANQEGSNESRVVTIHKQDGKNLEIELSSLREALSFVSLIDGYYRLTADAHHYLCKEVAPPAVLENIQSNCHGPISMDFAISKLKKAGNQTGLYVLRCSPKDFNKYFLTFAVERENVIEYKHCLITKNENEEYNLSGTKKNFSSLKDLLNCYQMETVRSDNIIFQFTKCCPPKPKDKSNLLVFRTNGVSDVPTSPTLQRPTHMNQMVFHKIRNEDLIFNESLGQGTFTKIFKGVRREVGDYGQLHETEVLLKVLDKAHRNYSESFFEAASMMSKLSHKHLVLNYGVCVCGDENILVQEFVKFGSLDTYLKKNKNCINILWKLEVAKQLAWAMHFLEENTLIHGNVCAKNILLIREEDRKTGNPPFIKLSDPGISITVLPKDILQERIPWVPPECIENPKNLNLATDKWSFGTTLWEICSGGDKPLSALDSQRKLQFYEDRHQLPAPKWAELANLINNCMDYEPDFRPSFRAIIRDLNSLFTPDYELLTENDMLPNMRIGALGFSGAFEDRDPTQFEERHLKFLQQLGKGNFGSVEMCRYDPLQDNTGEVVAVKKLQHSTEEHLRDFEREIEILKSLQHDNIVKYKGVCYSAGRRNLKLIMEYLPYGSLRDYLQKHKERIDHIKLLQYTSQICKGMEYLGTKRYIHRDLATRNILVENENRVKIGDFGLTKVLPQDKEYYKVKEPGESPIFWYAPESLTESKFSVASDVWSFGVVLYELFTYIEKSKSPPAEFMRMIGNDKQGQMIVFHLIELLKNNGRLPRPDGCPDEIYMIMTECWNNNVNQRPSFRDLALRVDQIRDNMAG
# How it was run: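 Single-point duplicate screen at 25 uM, with hits run in concentration series to a 50 uM top dose. Substrate-product separation by mobility shift with fluorescence detection, 1 h post-dosing; DMSO baseline.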
# [8] = molecular target: human c-Jun N-terminal Kinases (JNK2), MAPK9 (gene 5601) (UniProt P45984); assay: NVS_ENZ_hJNK2: NovaScreen (NVS) Enzymatic Assay for human c-Jun N-terminal Kinases (JNK2) (AID 2283171)
# How it was run: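 Chemicals first tested in duplicate at 25 uM, then in singleton concentration series up to 50 uM, against extracted JNK2 enzyme. Activity loss read by fluorescence with mobility-shift separation 1 h post-dose; DMSO baseline.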
# [9] = molecular target: human FYN Proto-Oncogene, Src family Tyrosine Kinase (Fyn), FYN (gene 2534) (UniProt P06241); assay: NVS_ENZ_hFyn: NovaScreen (NVS) Enzymatic Assay for human FYN Proto-Oncogene, Src family Tyrosine Kinase (Fyn) (AID 2283161)
# How it was run: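 Cell-free kinase activity read by fluorescence after mobility-shift separation of substrate and product, 1 h post-dose. Initial single concentration 25 uM in duplicate, then concentration-response follow-up; DMSO baseline.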
# [10] = molecular target: cAMP-dependent protein kinase catalytic subunit alpha (Homo sapiens) (UniProt P17612); assay: NVS_ENZ_hPKA: NovaScreen (NVS) Enzymatic Assay for human Protein Kinase A (PKA) (AID 2283192)
# How it was run: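 Cell-free kinase activity read by fluorescence after mobility-shift separation of substrate and product, 1 h post-dosing. Single-concentration duplicate screen (25 uM) preceded singleton concentration series (top 50 uM); loss of signal versus DMSO.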
# [11] = molecular target: Histone deacetylase 3 (Homo sapiens) (UniProt O15379); assay: NVS_ENZ_hHDAC3: NovaScreen (NVS) Enzymatic Assay for human Histone Deacetylase 3 (HDAC3) (AID 2283163)
# How it was run: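 Cell-free enzyme format: loss of fluorescent product after mobility-shift separation, 1 h incubation, recombinant human HDAC3. Single 25 uM duplicate screen first, then concentration series to a 50 uM top for hits; DMSO as baseline.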
# [12] = molecular target: Collagenase 3 (Homo sapiens) (UniProt P45452); assay: NVS_ENZ_hMMP13: NovaScreen (NVS) Enzymatic Assay for human Matrix Metalloproteinase-13 (MMP13) (AID 2283182)
# How it was run: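 Recombinant MMP13 cleaving fluorescent substrate, cell-free, measured 1 h after dosing. Primary duplicate screen at 25 uM; actives tested in concentration-response up to 50 uM; loss of signal relative to DMSO.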
# [13] = molecular target: Mitogen-activated protein kinase 3 (Homo sapiens) (UniProt P27361); assay: NVS_ENZ_hMAPK3: NovaScreen (NVS) Enzymatic Assay for human Mitogen-Activated Protein Kinase 3 (MAPK 3) (AID 2283177)
# Chain of Mitogen-activated protein kinase 3 (Homo sapiens) (P27361 whole entry, looked up): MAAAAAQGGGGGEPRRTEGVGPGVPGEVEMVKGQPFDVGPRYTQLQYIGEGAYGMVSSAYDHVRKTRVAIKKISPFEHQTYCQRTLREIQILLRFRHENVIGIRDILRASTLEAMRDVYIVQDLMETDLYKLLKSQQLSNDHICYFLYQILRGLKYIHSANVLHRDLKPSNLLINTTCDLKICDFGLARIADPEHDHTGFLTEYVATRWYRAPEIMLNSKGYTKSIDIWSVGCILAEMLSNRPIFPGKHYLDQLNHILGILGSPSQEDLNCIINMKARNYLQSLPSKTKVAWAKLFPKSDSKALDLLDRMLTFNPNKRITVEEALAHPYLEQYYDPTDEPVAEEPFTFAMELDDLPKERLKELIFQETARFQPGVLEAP
# How it was run: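 Chemicals were first tested in duplicate at 25 uM, with hits re-run as concentration series (max 50 uM). Recombinant enzyme activity, measured 1 h post-dose in a cell-free format, was read by fluorescence/mobility shift relative to DMSO.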
# [14] = molecular target: human Ephrin type-A Receptor 1 (EphA1), EPHA1 (gene 2041) (UniProt P21709); assay: NVS_ENZ_hEphA1: NovaScreen (NVS) Enzymatic Assay for human Ephrin type-A Receptor 1 (EphA1) (AID 2283158);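 also: activity is signal loss versus DMSO meaning EphA1 kinase inhibition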
# How it was run: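 Recombinant kinase, fluorescent substrate, mobility-shift separation, fluorescence read at 1 h. Single-point duplicates at 25 uM; hits (e.g., ≥30% inhibition) run singleton concentration-response, max 50 uM. DMSO = negative control/baseline.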
# [15] = molecular target: human Matrix Metalloproteinase-7 (MMP7), MMP7 (gene 4316) (UniProt P09237); assay: NVS_ENZ_hMMP7: NovaScreen (NVS) Enzymatic Assay for human Matrix Metalloproteinase-7 (MMP7) (AID 2283183)
# Chain of human Matrix Metalloproteinase-7 (MMP7), MMP7 (gene 4316) (P09237 whole entry, looked up): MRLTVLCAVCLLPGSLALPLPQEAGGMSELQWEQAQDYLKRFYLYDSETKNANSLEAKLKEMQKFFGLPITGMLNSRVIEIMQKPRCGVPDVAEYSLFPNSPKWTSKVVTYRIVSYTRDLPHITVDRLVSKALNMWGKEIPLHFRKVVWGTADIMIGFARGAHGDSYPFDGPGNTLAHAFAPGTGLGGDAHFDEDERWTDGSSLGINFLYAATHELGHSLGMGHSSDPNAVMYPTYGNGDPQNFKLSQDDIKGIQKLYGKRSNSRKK
# How it was run: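 Compounds first tested at 25 uM in duplicate, then at up to 50 uM in concentration series if active. Protease activity measured by fluorescence intensity 1 h after dosing, with fitting relative to DMSO.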
# [16] = molecular target: Serine/threonine-protein phosphatase PP1-alpha catalytic subunit (Homo sapiens) (UniProt P62136); assay: NVS_ENZ_hPPP1CA: NovaScreen (NVS) Enzymatic Assay for human Protein Phosphatase 1 Aatalytic subunit Alpha (PPP1CA) (AID 2283200)
# Chain of Serine/threonine-protein phosphatase PP1-alpha catalytic subunit (Homo sapiens) (P62136 whole entry, looked up): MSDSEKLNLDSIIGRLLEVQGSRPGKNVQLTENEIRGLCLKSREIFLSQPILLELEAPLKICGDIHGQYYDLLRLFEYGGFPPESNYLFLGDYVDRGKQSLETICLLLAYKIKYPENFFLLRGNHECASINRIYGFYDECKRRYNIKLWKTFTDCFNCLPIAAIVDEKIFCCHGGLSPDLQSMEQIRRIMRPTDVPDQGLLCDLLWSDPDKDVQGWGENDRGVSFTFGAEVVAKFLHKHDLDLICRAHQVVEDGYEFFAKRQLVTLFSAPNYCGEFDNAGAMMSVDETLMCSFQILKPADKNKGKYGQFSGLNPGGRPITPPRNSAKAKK
# How it was run: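 Chemicals were first screened in duplicate at 25 uM, and those passing threshold (e.g. 30% inhibition) were run as concentration series to 50 uM. Cell-free recombinant protein, 1.33 h read, fluorescent substrate/product mobility-shift detection, normalised to DMSO.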
# [17] = molecular target: human Phosphodiesterase 10 (PDE10), PDE10A (gene 10846) (UniProt Q9Y233); assay: NVS_ENZ_hPDE10: NovaScreen (NVS) Enzymatic Assay for human Phosphodiesterase 10 (PDE10) (AID 2283195)
# How it was run: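 Biochemical single-readout PDE10A assay, cell-free, extracted protein. Compounds first screened at 25 uM in duplicate, hits then titrated to 50 uM max. Activity measured after 1 h; loss-of-signal fitted against DMSO negative control.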
# [18] = molecular target: human Protein Tyrosine Phosphatase Non-receptor Type 1 (PTPN1), PTPN1 (gene 5770) (UniProt P18031); assay: NVS_ENZ_hPTPN1: NovaScreen (NVS) Enzymatic Assay for human Protein Tyrosine Phosphatase Non-receptor Type 1 (PTPN1) (AID 2283201)
# How it was run: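 Chemicals were first tested in duplicate at 25 uM, and those passing threshold went on to singleton concentration series topping at 50 uM. Recombinant enzyme, specific substrate, product separated by mobility shift, fluorescence read at 1.33 h; activity loss relative to DMSO.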
# [19] = molecular target: human Protein Phosphatase, Mg2+/Mn2+ Dependent 1A (PPM1A), PPM1A (gene 5494) (UniProt P35813); assay: NVS_ENZ_hPPM1A: NovaScreen (NVS) Enzymatic Assay for human Protein Phosphatase, Mg2+/Mn2+ Dependent 1A (PPM1A) (AID 2283198)
# How it was run: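 Primary screen in duplicate at 25 uM, with actives then titrated to a maximum of 50 uM. Recombinant PPM1A dephosphorylation of fluorescent substrate measured at 1 h, with substrate and product separated by mobility shift; inhibition fitted against DMSO.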
# [20] = molecular target: human Matrix Metalloproteinase-2 (MMP2), MMP2 (gene 4313) (UniProt P08253); assay: NVS_ENZ_hMMP2: NovaScreen (NVS) Enzymatic Assay for human Matrix Metalloproteinase-2 (MMP2) (AID 2283184)
# How it was run: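 Compounds first screened in duplicate at a single 25 uM, with actives followed up in concentration series. Recombinant human MMP2 cleaves a fluorogenic substrate; fluorescence taken at 1 h, inhibition fitted relative to DMSO.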
compound,measurement,setting,value
CC(=O)Oc1ccccc1C(=O)O,outcome,[1],inactive
same,outcome,[2],inactive
CCc1c(C(=O)NN2CCCCC2)nn(-c2ccc(Cl)cc2Cl)c1-c1ccc(Br)cc1,outcome,[3],inactive
same,outcome,[4],inactive
same,outcome,[5],inactive
CCOC(=O)CCC(=O)OCC,outcome,[6],inactive
CCCCCCCCCCCCCCCC,outcome,[7],inactive
Cc1ccc(C(C)C)c(O)c1,outcome,[8],inactive
NCCO,outcome,[9],inactive
same,outcome,[8],inactive
same,outcome,[4],inactive
same,outcome,[10],inactive
O=c1c(O)c(-c2ccc(O)c(O)c2)oc2cc(O)cc(O)c12,outcome,[11],inactive
c1cc(-c2ccncc2)ccn1,outcome,[12],inactive
O=C(O)CCCCC(=O)O,outcome,[3],inactive
same,outcome,[13],inactive
Cc1ccc(Cl)cc1,outcome,[13],inactive
CC(=O)OCCOCCOCCOC(C)=O,outcome,[3],inactive
Cc1oc(-c2ccccc2)nc1CCOc1cccc2c1ccn2CCC(=O)O,outcome,[14],inactive
same,outcome,[7],inactive
same,outcome,[15],inactive
CCCCCCCCCCCCCCCCCC(=O)O,outcome,[7],inactive
Nc1ccc2c(c1)C(=O)c1ccccc1C2=O,AC50,[6],16.5 µM (active)
same,outcome,[16],inactive
Cc1cccc([N+](=O)[O-])c1C,AC50,[12],2.06 µM (active)
CCOC(=O)C(C)(C)Oc1ccc(Cl)cc1,outcome,[7],inactive
same,outcome,[17],inactive
same,outcome,[5],inactive
same,outcome,[18],inactive
CN[C@H]1CC[C@@H](c2ccc(Cl)c(Cl)c2)c2ccc(S(N)(=O)=O)cc21,AC50,[12],2.36 µM (active)
same,outcome,[15],inactive
same,outcome,[19],inactive
COc1cc(-c2nc(NC(=O)c3cc4cc(C)cc(C)c4n3CC(=O)O)sc2CCC2CCCCC2)c(OC)cc1Cl,AC50,[6],6.49 µM (active)
same,AC50,[16],1.42 µM (active)
Cc1nc(-c2ccc3c(c2)CCN(CCC2CCC(NC(=O)/C=C/c4ccc(F)cc4)CC2)CC3)no1 (centres undefined),AC50,[7],17.1 µM (active)
same,AC50,[12],5.67 µM (active)
same,AC50,[20],13.7 µM (active)
same,AC50,[17],3.71 µM (active)
same,outcome,[5],inactive
